Assay results as given in PubChem BioAssay (NCATS).
Values joined by “and” are separate entries in the source; they are usually repeats but may differ in a detail not shown here. Equal values may be shown once. Records with an inconclusive call do not appear. Active and inactive are the calls of the source. The call rests on the fitted dose curve; in most records, active means well fitted curve in the direction sought with a large enough effect; inconclusive means small, poorly fitted or top-dose-only effect, or another doubt; inactive means no such curve, though single readings can be large; an effect the other way counts as inactive or inconclusive.

Experiments:
[1] = target: Cytochrome P450 3A7 (Homo sapiens) (UniProt P24462); experiment: Cytochrome P450 family 3 subfamily A member 7 (CYP3A7) small molecule antagonists: luciferase biochemical qHTS assay (AID 1963596); further: on the % scale 0 is the no-effect control and ±100 the full control effect; nearly all actives have a fitted effect of over 40% in size
Chain of Cytochrome P450 3A7 (Homo sapiens) (P24462 whole entry, looked up): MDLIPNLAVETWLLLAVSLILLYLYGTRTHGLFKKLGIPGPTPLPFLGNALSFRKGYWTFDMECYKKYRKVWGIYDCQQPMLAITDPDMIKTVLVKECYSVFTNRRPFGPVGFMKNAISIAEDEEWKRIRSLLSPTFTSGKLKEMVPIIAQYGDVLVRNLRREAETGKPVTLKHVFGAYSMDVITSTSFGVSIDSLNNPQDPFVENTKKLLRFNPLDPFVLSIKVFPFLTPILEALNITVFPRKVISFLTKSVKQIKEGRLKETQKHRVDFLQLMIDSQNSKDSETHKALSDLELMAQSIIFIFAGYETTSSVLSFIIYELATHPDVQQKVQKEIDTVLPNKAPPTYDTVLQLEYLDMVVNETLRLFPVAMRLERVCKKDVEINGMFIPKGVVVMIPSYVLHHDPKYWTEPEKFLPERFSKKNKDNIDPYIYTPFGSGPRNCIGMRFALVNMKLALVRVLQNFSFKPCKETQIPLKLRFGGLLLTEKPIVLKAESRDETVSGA
In short: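 Biochemical CYP3A7 activity measured with P450-Glo system: luciferin formed from proluciferin substrate in NADPH-driven reaction (1 h, room temperature) after 10 min compound preincubation. Signal in relative luminescence units.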

[2] = Viability qHTS for spleen associated tyrosine kinase inhibitor (SYKi) naive MV4-11 cells (AID 1963823); further: nearly all actives have a fitted effect of over 40% in size; further: potency means the concentration at half of the fitted maximal effect
In short: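 qHTS, SYK inhibitor-naive MV4-11; 500 cells/well; 72 hr compound exposure, 37 C; CellTiter-Glo added, 10 min RT; luminescence read.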

[3] = Viability qHTS for spleen associated tyrosine kinase inhibitor (SYKi) drug resistant MV4-11 cells (AID 1963824); further: nearly all actives have a fitted effect of over 35% in size; further: potency means the concentration at half of the fitted maximal effect
In short: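 CellTiter-Glo luminescence, read 10 min after reagent addition, reports viability after a 72 hr compound exposure. Cells are an MV4-11 line made resistant to SYK inhibition, seeded at 500 per well onto compound-containing plates.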

[4] = Cellular viability qHTS for adrenocortical cancer (ACC) cell line NCI-H295R (AID 1963990); further: nearly all actives have a fitted effect of over 60% in size; further: potency means the concentration at half of the fitted maximal effect
In short: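 Readout: CellTiter-Glo luminescence, 20 min RT. Exposure: 48 h, 37C/5% CO2. Cells: NCI-H295R, ITS-DMEM serum-free. Range: up to 46 uM. Analysis: 4PL fit, IC50 plus efficacy.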

[5] = Quantitative highthroughput screen to assess conditional lethalithy of NOMO1 cells grown in RPMI1640 with untreated serum (RPMI+s) (AID 1963876); further: nearly all actives have a fitted effect of over 35% in size; further: potency means the concentration at half of the fitted maximal effect;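 on Viability: 100% = DMSO wells and 0% = empty wells without cells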
In short: (§1)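 Each medium arm—HPLM with 10% dialyzed FBS, or RPMI1640 with 5 mM glucose and 10% untreated or dialyzed FBS—was screened against an 11-point, 3-fold compound titration for 48 h at 37 °C, with CellTiter-Glo luminescence as endpoint.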

[6] = Quantitative highthroughput screen to assess conditional lethalithy of NOMO1 cells grown in RPMI1640 with dialyzed fetal bovine serum (RPMI+ds) (AID 1963877); further: nearly all actives have a fitted effect of over 30% in size; further: potency means the concentration at half of the fitted maximal effect;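 on Viability: series mostly up to about 46 µM; 100% = DMSO control wells and 0% = empty wells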
In short: as §1

[7] = Quantitative highthroughput screen to assess conditional lethalithy of NOMO1 cells grown in Human Plasma-Like Medium with dialyzed fetal bovine serum (HPLM+ds) (AID 1963878); further: nearly all actives have a fitted effect of over 35% in size; further: potency means the concentration at half of the fitted maximal effect;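 on Viability: 100% = DMSO wells and 0% = empty wells on each plate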
In short: as §1

[8] = Quantitative highthroughput screen to assess conditional lethalithy of P12 Ichikawa cells grown in Human Plasma-Like Medium with dialyzed fetal bovine serum (HPLM+ds) (AID 1963879); details: Potency: viability; further: nearly all actives have a fitted effect of over 35% in size; further: potency means the concentration at half of the fitted maximal effect; on Viability: series mostly up to about 46 µM
In short: as §1

[9] = Quantitative highthroughput screen to assess conditional lethalithy of P12 Ichikawa cells grown in RPMI1640 with dialyzed fetal bovine serum (RPMI+ds) (AID 1963880); details: Potency: P12-Ichikawa viability; further: nearly all actives have a fitted effect of over 35% in size; further: potency means the concentration at half of the fitted maximal effect;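 on Viability: 100% = DMSO wells and 0% = empty wells on each plate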
In short: as §1

[10] = Quantitative highthroughput screen to assess conditional lethalithy of P12 Ichikawa cells grown in RPMI1640 with untreated serum (RPMI+s) (AID 1963881); details: Potency: viability; further: nearly all actives have a fitted effect of over 35% in size; further: potency means the concentration at half of the fitted maximal effect;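 on Viability: series mostly up to about 46 µM; 100% = DMSO wells and 0% = empty wells without cells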
In short: as §1

[11] = Quantitative highthroughput screen to assess conditional lethalithy of SEM cells grown in Human Plasma-Like Medium with dialyzed fetal bovine serum (HPLM+ds) (AID 1963882); further: nearly all actives have a fitted effect of over 35% in size; further: potency means the concentration at half of the fitted maximal effect; on Viability: series mostly up to about 46 µM
In short: as §1

[12] = Quantitative highthroughput screen to assess conditional lethalithy of SEM cells grown in RPMI1640 with unreated serum (RPMI+s) (AID 1963883); further: nearly all actives have a fitted effect of over 35% in size; further: potency means the concentration at half of the fitted maximal effect;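 on Viability: 100% = DMSO wells and 0% = empty wells without cells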
In short: as §1

[13] = Quantitative highthroughput screen to assess conditional lethalithy of SEM cells grown in RPMI1640 with dialyzed fetal bovine serum (RPMI+ds) (AID 1963884); further: nearly all actives have a fitted effect of over 35% in size; further: potency means the concentration at half of the fitted maximal effect;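 on Viability: series mostly up to about 46 µM; 100% = DMSO control wells and 0% = empty wells without cells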
In short: as §1

[14] = Cellular viability qHTS for adrenocortical cancer (ACC) cell line SW-13 (AID 1963989); details: SW-13 ACC cells viability, CellTiter-Glo, 48 h; activity (max response): active compounds read low;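 further: cells grown in serum-free medium with ITS supplement; on the % scale 0 is the no-effect control and ±100 the full control effect; nearly all actives have a fitted effect of over 65% in size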
In short: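 Compound titrations (up to 46 uM final, in DMSO) were applied to SW-13 cells for 48 h at 37C/5% CO2. Reading used CellTiter-Glo after 20 min at room temperature; fitted curves yielded IC50 and efficacy.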

Cc1cc(C(C)(C)C)c(O)c(C(C)(C)C)c1
inactive: Potency [1] | Potency [2] | Potency [3]
active: Potency [4] 25.9 µM

CC(C)(C)c1cc(C=O)cc(C(C)(C)C)c1O
inactive: Potency [1] | Potency [2] | Potency [3] | Potency [4]

CC(C)(C)c1ccc(C(O)CCCN2CCC(C(O)(c3ccccc3)c3ccccc3)CC2)cc1 (centres undefined)
inactive: Potency [1]
active: Potency [2] 21.1 µM | Potency [3] 11.9 µM | Potency [4] 4.11 µM

CCCC(=O)Nc1ccc(OCC(O)CNC(C)C)c(C(C)=O)c1 (centres undefined)
inactive: Potency [1] | Potency [2] | Potency [3] | Potency [4]

C[C@H](N)[C@H](O)c1cccc(O)c1
inactive: Potency [1] | Potency [2] | Potency [3] | Potency [4]

CCN[C@H]1C[C@H](C)S(=O)(=O)c2sc(S(N)(=O)=O)cc21
inactive: Potency [1] | Potency [2] | Potency [5] | Potency [6] | Potency [7] | Potency [8] | Potency [9] | Potency [10] | Potency [11] | Potency [12] | Potency [13] | activity (max response) [14] 3.89% and 5.72% | Potency [4]

O=C(O)c1cn(-c2ccc(F)cc2)c2cc(N3CCNCC3)c(F)cc2c1=O
inactive: Potency [1] | Potency [2] | Potency [5] | Potency [6] | Potency [7] | Potency [8] | Potency [9] | Potency [10] | Potency [11] | Potency [12] | Potency [13] | activity (max response) [14] -4.38% and 8.16% | Potency [4]

NC(CSCC(=O)O)C(=O)O (centres undefined)
inactive: Potency [1] | Potency [2] | Potency [3] | Potency [4]

Cc1c(C)c2c(c(C)c1OC(=O)c1cccnc1)CC[C@@](C)(CCC[C@H](C)CCC[C@H](C)CCCC(C)C)O2
inactive: Potency [1] | Potency [2] | Potency [3] | Potency [4]

CNC1CCCN(c2c(F)cc3c(=O)c(C(=O)O)cn(C4CC4)c3c2OC)C1 (centres undefined)
inactive: Potency [1] | Potency [2] | Potency [5] | Potency [6] | Potency [7] | Potency [8] | Potency [10] | Potency [12] | Potency [13] | activity (max response) [14] 2.01% and 5.57% | Potency [4]

CCCCCCCCCCCCCC(=O)OC(C)C
inactive: Potency [1] | Potency [2] | Potency [3] | Potency [4]

CN(c1nccc(=O)[nH]1)C1CCN(c2nc3ccccc3n2Cc2ccc(F)cc2)CC1
inactive: Potency [1] | Potency [2] | Potency [5] | Potency [6] | Potency [7] | Potency [8] | Potency [9] | Potency [10] | Potency [12] | Potency [13] | activity (max response) [14] 5.56%

O=C(c1ccccc1)c1ccc2n1CCC2C(=O)O (centres undefined)
inactive: Potency [1] | Potency [2] | Potency [5] | Potency [6] | Potency [7] | activity (max response) [14] 8.29% and -6.52% | Potency [4]
active: Potency [8] 2.35 µM | Potency [9] 4.18 µM | Potency [10] 3.72 µM | Potency [13] 4.69 µM

C=C(CC)C(=O)c1ccc(OCC(=O)O)c(Cl)c1Cl
inactive: Potency [1]
active: Potency [2] 13.3 µM | Potency [3] 15 µM | Potency [4] 9.2 µM

NC(=O)NS(=O)(=O)c1ccc(Cl)cc1
inactive: Potency [1] | Potency [2] | Potency [3] | Potency [4]

CC(=O)OCC(CCn1cnc2cnc(N)nc21)COC(C)=O
inactive: Potency [1] | Potency [2] | Potency [5] | Potency [6] | Potency [7] | Potency [8] | Potency [9] | Potency [10] | Potency [11] | Potency [12] | Potency [13] | Potency [4]

C[C@@H](CN1CC(=O)NC(=O)C1)N1CC(=O)NC(=O)C1
active: Potency [5] 0.469 µM | Potency [6] 0.332 µM | Potency [7] 0.148 µM | Potency [8] 0.372 µM | Potency [9] 0.59 µM | Potency [11] 0.0935 µM | Potency [12] 0.0662 µM | Potency [13] 0.0743 µM
inactive: Potency [1] | Potency [2] | activity (max response) [14] 3.22% and 6.64% | Potency [4]

C[C@H]1NCc2cc(-c3ccc4c(=O)c(C(=O)O)cn(C5CC5)c4c3OC(F)F)ccc21
inactive: Potency [1] | Potency [2] | Potency [3] | Potency [4]

O=C(Oc1ccccc1C(=O)O)c1ccccc1O
inactive: Potency [1] | Potency [2] | Potency [3] | Potency [4]

COc1ccccc1OCC(O)CN1CCN(CC(=O)Nc2c(C)cccc2C)CC1 (centres undefined)
inactive: Potency [1] | Potency [2] | Potency [5] | Potency [6] | Potency [7] | Potency [8] | Potency [9] | Potency [10] | Potency [12] | Potency [13] | activity (max response) [14] 1.47% and 6.99%

CCOCC(O)COc1ccc(NC(=O)CC[S+](C)C)cc1 (centres undefined)
inactive: Potency [1] | Potency [2] | Potency [5] | Potency [6] | Potency [7] | Potency [8] | Potency [9] | Potency [10] | Potency [11] | Potency [12] | Potency [13] | activity (max response) [14] 1.78% and -20% | Potency [4]

CC[N+](C)(C)c1cccc(O)c1
inactive: Potency [1] | Potency [2] | Potency [3] | Potency [4]
